Assay results published in PubChem BioAssay (NCATS).
Inconclusive results are not listed. Calls of active or inactive are those of the source. Unless noted, calls come from the whole dose curve; as a rule, active = well fitted curve in the direction sought with a large enough effect; inconclusive = small, poorly fitted or top-dose-only effect, or another doubt; inactive = no such curve, though single readings can be large; an effect the other way counts as inactive or inconclusive.

Assays:
[1] = Stat Signaling Pathway (AID 446; active = well fitted curve in either direction with a large enough effect, not every such curve was filed as active;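 note: ME-180 cervical cancer cells given 40 pM IL-6 alongside compound; SIE-controlled beta-lactamase reporter measured as 460/530 nm FRET emission ratio; % is set by controls: 0 for no effect and ±100 for the full control effect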)
In short: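 ME-180 cells carrying a SIE-driven beta-lactamase reporter are stimulated with 40 pM IL-6 for 5 h at 37C in the presence of compound. The 460/530 nm FRET substrate ratio is read after 2.5 h at RT. Data are normalised to 300 pM IL-6 and to 125 nM JAK inhibitor controls.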

[2] = molecular target: Glucocorticoid receptor (Homo sapiens) (UniProt P04150); experiment: GR-GFP Redistribution (AID 450;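 active = compounds whose dose series gives a full or clear partial fitted curve of increased nuclear translocation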; note: potency is the fitted concentration of half-maximal effect); conditions: U2OS GR-GFP nuclear translocation, laser cytometry, 2 h
Glucocorticoid receptor (Homo sapiens), sequence (P04150 whole entry, looked up, the tested form may be a part): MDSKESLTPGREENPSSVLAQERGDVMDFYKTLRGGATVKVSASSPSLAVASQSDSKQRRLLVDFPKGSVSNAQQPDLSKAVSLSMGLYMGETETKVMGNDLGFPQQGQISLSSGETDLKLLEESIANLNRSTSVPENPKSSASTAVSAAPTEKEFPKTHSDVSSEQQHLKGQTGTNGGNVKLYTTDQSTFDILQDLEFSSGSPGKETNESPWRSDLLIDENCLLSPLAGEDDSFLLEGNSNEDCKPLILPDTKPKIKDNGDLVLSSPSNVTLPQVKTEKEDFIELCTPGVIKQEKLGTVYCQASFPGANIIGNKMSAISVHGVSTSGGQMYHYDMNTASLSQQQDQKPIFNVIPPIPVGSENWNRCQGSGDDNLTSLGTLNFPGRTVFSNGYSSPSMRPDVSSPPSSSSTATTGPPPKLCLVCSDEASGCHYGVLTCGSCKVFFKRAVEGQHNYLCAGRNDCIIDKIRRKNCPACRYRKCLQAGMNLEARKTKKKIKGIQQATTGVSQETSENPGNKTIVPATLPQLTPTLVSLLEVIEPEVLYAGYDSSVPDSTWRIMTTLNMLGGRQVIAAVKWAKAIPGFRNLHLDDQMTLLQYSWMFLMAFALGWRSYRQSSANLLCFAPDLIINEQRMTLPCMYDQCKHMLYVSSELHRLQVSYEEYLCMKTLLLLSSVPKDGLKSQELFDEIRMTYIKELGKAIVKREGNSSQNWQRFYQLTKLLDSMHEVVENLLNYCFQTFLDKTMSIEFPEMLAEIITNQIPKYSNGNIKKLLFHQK

[3] = molecular target: Glucocorticoid receptor (Homo sapiens) (UniProt P04150); experiment: GR-EFC Redistribution (AID 451; calls by dose curve; note: potency is the fitted concentration of half-maximal effect); conditions: CHO-K1 GR-EFC translocation, beta-gal luminescence, 2 h
In short: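 CHO-K1 cells stably expressing nuclear-localized β-gal enzyme acceptor and GR fused C-terminally to the enzyme donor fragment; ligand-driven nuclear translocation restores β-gal by complementation. Compounds titrated up to 46 uM final, 2 h at 37 °C; luminescence read.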

[4] = molecular target: Mitogen-activated protein kinase 10 (Mus musculus) (UniProt Q61831); experiment: JNK3 AlphaScreen Assay (AID 530; active = well fitted curve in either direction with a large enough effect, not every such curve was filed as active;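 note: kinase came from lysate of stimulated human HepG2 cells; signal reports phosphorylation of biotinylated GST-cJun 1-79 at Ser73 with 10 µM ATP; % is set by controls: 0 for no effect and ±100 for the full control effect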)
In short: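 JNK3 came from HepG2 lysates pre-activated with IL-1beta and TNF-alpha and phosphorylated biotinylated GST-cJun (1-79) at 10 uM ATP, pH 7.6, room temperature. Compounds were titrated. AlphaScreen signal used anti-phospho-cJun (Ser73) antibody.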

[5] = qHTS Assay for Lipid Storage Modulators (AID 1519; calls by dose curve; note: potency is the fitted concentration of half-maximal effect; for activity change, negative = inhibition: % is set by controls: 0 for no effect and ±100 for the full control effect); conditions: Drosophila S3 cells, BODIPY lipid droplet/cell ratio, laser cytometry, cells loaded with oleic acid
In short: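 Cells seeded at 5,000 per well were treated with compounds over a concentration series and loaded with oleic acid (400 uM, as added). Lipid droplet fluorescence (488 nm excitation, 500-530 nm channel) was read by laser-scanning cytometry and normalized to 20 uM Triacsin C.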

[6] = S16 Schwann cell viability assay (CellTiter-Glo assay) (AID 624031);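 note: native untransfected S16 rat Schwann cells; cellular ATP luminescence as a viability measure; plate controls were DMSO-treated cells for no effect and cell-free wells for full effect; nearly all actives have a fitted effect of over 70% in size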
In short: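 Concentration-effect curves come from CellTiter-Glo luminescence of S16 rat Schwann cells after 24 h compound exposure. Each reading was normalized to DMSO wells (0%) and wells without cells, and curves were ranked by r2 and response magnitude.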

[7] = qHTS profiling for inhibitors of Plasmodium falciparum proliferation (AID 504749); note: nearly all actives have a fitted effect of over 60% in size; note: potency is the fitted concentration of half-maximal effect;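 for activity, negative = inhibition: 0% = DMSO vehicle and full inhibition = artemisinin control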; conditions: P. falciparum in erythrocytes, SYBR Green DNA, 72 h
In short: (§1)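 P. falciparum-infected erythrocytes (0.3% parasitemia, 2.5% hematocrit final) were exposed to compounds for 72 h at 37 C in 5% CO2, then lysed with SYBR Green buffer overnight at room temperature; parasite DNA fluorescence was normalized to artemisinin and DMSO controls.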

[8] = tested on: CP192; experiment: as above; conditions: P. falciparum in erythrocytes, SYBR Green DNA, 72 h; series mostly up to 12.8 µM
In short: as §1

[9] = tested on: CP201; experiment: as above; conditions: P. falciparum in erythrocytes, SYBR Green DNA, 72 h; series mostly up to 12.8 µM
In short: as §1

[10] = tested on: CP262; experiment: as above; conditions: P. falciparum in erythrocytes, SYBR Green DNA, 72 h; series mostly up to 12.8 µM
In short: as §1

[11] = tested on: CP269; experiment: as above; conditions: P. falciparum in erythrocytes, SYBR Green DNA, 72 h; series mostly up to 12.8 µM
In short: as §1

[12] = tested on: CP305; experiment: as above; conditions: P. falciparum in erythrocytes, SYBR Green DNA, 72 h; series mostly up to 12.8 µM
In short: as §1

[13] = tested on: CP315; experiment: as above; conditions: P. falciparum in erythrocytes, SYBR Green DNA, 72 h; series mostly up to 12.8 µM
In short: as §1

[14] = tested on: CP325; experiment: as above; conditions: P. falciparum in erythrocytes, SYBR Green DNA, 72 h; series mostly up to 12.8 µM
In short: as §1

[15] = tested on: CP329; experiment: as above; conditions: P. falciparum in erythrocytes, SYBR Green DNA, 72 h; series mostly up to 12.8 µM
In short: as §1

[16] = tested on: FAB9; experiment: as above; conditions: P. falciparum in erythrocytes, SYBR Green DNA, 72 h; series mostly up to 12.8 µM
In short: as §1

[17] = tested on: JCK; experiment: as above; conditions: P. falciparum in erythrocytes, SYBR Green DNA, 72 h; series mostly up to 12.8 µM
In short: as §1

[18] = tested on: PC49; experiment: as above; conditions: P. falciparum in erythrocytes, SYBR Green DNA, 72 h; series mostly up to 12.8 µM
In short: as §1

[19] = molecular target: 3',5'-cyclic-AMP phosphodiesterase 4B (Homo sapiens) (UniProt Q07343); experiment: qHTS Assay for Inhibitors of PDE-IV (AID 607; active = well fitted activation curve with a large enough effect in the main read-out, with a control signal flat, not every such curve was filed as active; note: % of control where 0% means no effect)
3',5'-cyclic-AMP phosphodiesterase 4B (Homo sapiens), sequence (Q07343 whole entry, looked up): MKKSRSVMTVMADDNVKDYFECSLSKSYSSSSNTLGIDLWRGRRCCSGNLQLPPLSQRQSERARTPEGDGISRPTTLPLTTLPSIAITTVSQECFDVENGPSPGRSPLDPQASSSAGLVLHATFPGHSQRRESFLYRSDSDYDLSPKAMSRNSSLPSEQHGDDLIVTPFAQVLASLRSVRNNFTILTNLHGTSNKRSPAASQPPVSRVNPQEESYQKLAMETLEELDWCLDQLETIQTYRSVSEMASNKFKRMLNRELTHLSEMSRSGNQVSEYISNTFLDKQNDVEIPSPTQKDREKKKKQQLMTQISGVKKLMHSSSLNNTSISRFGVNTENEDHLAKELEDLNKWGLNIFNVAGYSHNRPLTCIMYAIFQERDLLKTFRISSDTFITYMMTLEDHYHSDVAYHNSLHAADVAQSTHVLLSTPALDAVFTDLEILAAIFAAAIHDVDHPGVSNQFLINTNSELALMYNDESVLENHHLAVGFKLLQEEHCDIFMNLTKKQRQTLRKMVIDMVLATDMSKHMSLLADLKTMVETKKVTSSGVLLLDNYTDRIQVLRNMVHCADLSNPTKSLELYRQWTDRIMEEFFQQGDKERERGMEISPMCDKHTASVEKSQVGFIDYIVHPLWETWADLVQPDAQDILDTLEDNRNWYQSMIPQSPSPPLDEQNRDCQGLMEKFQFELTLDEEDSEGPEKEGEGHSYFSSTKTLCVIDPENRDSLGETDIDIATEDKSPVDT
In short: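 HEK293 ACTOne cells with CNG channel (1000/well), endogenous PDE4; membrane potential dye, compounds up to 22.9 uM final. Fluorescence Ex 535/Em 590; RO 20-1724 (100 uM final) as reference.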

[20] = molecular target: Ubiquitin carboxyl-terminal hydrolase 1 (Homo sapiens) (UniProt O94782); experiment: Inhibitors of USP1/UAF1: Pilot qHTS (AID 504865);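 note: rhodamine fluorescence freed from ubiquitin-rhodamine substrate followed over time; top concentration of the series differs between compounds; % is set by controls: 0 for no effect and ±100 for the full control effect; nearly all actives have a fitted effect of over 35% in size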
Ubiquitin carboxyl-terminal hydrolase 1 (Homo sapiens), sequence (O94782 whole entry, looked up): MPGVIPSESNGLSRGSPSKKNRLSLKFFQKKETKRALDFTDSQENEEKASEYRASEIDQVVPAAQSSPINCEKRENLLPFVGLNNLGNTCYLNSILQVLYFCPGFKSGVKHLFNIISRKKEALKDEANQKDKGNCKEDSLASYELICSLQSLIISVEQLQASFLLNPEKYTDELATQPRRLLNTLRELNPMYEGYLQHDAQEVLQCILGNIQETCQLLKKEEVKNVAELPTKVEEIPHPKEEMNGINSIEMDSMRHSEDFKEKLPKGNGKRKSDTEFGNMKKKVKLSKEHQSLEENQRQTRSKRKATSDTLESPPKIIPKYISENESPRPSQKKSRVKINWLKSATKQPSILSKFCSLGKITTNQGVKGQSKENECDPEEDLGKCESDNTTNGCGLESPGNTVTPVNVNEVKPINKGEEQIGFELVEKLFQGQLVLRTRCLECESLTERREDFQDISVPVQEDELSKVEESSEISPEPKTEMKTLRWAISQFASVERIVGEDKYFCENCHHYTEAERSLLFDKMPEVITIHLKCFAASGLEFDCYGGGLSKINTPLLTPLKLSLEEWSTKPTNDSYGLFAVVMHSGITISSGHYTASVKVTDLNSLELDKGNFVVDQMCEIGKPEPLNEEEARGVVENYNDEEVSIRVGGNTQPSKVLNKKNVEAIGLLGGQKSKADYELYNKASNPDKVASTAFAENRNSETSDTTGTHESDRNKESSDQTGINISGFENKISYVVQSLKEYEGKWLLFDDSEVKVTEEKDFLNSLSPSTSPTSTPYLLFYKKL
In short: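 1nM USP1/UAF1 + cpd, 15 min RT; start w/ Ub-Rho 150nM final; kinetic FL 480/540 nm, 6 reads q60 s. Buffer 50mM HEPES pH 7.8, 0.5mM EDTA, 1mM TCEP, 0.01% Tween-20, 0.1 mg/ml BSA.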

[21] = measured here: cell count channel max response
[22] = measured here: lipid channel max response

CCC(C)(C)C(=O)O[C@@H]1C[C@H](C)C=C2C=C[C@H](C)[C@@H](CC[C@H]3C[C@@H](O)CC(=O)O3)[C@H]21
inactive: outcome [1] | Potency [2] > 20.6 µM | Potency [3] > 20.6 µM | Potency [4] | activity change, negative = inhibition ([5]; at 25.7 µM (top of the series)) -9.23% | outcome [6] | activity, negative = inhibition ([7]; at 12.8 µM (top of the series), parasite line A) -15.1% | Potency [8] | Potency [9] | Potency [10] | Potency [11] | Potency [12] | Potency [13] | Potency [14] | Potency [15] | Potency [16] | Potency [17] | Potency [18]
-20.7%: max response [5, 22]
-10.9%: max response [5, 21]

O=C1OCCN1/N=C\c1ccc([N+](=O)[O-])o1
-14.3%: max response [5, 22]
-13.3%: max response [5, 21]
inactive: outcome [1] | Potency [2] > 20.6 µM | Potency [3] > 20.6 µM | Potency [4] | outcome [19] | activity change, negative = inhibition ([5]; at 25.7 µM (top of the series)) -2% | Potency [20]

COC(=O)C1=C(C)NC(C)=C(C(=O)OCCN(C)Cc2ccccc2)[C@H]1c1cccc([N+](=O)[O-])c1
-13.6%: max response [5, 22]
-15.5%: max response [5, 21]
inactive: outcome [1] | Potency [2] > 20.6 µM | Potency [3] > 20.6 µM | outcome [19] | activity change, negative = inhibition ([5]; at 25.7 µM (top of the series)) 0.376%

CC[C@H](C(=O)[C@H](C)[C@H](O)[C@H](C)CCc1ccc(C)c(O)c1C(=O)O)[C@H]1O[C@](CC)([C@@H]2CC[C@@](O)(CC)[C@H](C)O2)C[C@H]1C
active: Potency [5] 14.1 µM
inactive: Potency [2] > 20.6 µM | Potency [3] > 20.6 µM | Potency [4] | outcome [19]

C[C@]1(c2ccccc2)OC(C(=O)O)=CC1=O
inactive: Potency [4]

COc1cc(C2c3cc4c(cc3C(O[C@@H]3OC5COC(c6cccs6)OC5C(O)C3O)C3COC(=O)C23)OCO4)cc(OC)c1O (some centres not stated)
active: Potency [5] 5.01 µM

COC1OC(CO)C(OC2OC(C(=O)O)C(OC3OC(COS(=O)(=O)O)C(OC4OC(C(=O)O)C(OC5OC(CO)C(OC6OC(C(=O)O)C(OC7OC(COS(=O)(=O)O)C(OC8OC(C(=O)O)=C[C@H](O)C8OS(=O)(=O)O)C(O)C7NC(C)=O)[C@@H](O)C6O)C(O)C5NC(C)=O)[C@@H](O)C4O)C(O)C3NC(C)=O)[C@@H](O)C2O)C(O)C1NC(C)=O (some centres not stated)
inactive: activity change, negative = inhibition ([5]; at 57.5 µM (top of the series)) 0.455% | Potency [20] | outcome [6] | Potency [8] | Potency [9] | Potency [10] | Potency [11] | Potency [12] | Potency [13] | Potency [14] | Potency [15]
-0.316%: max response [5, 22]
-2.95%: max response [5, 21]

CCCCCCCCCc1ccc(OCCOCCOCCOCCOCCOCCOCCOCCOCCO)cc1
inactive: activity change, negative = inhibition ([5]; at 57.5 µM (top of the series)) -9.66% | activity, negative = inhibition ([7]; at 28.7 µM (top of the series), parasite line B) -22.2% | Potency [8] | Potency [9] | Potency [10] | Potency [12] | Potency [13] | Potency [14] | Potency [15] | Potency [16] | Potency [17] | Potency [18]
-5.26%: max response [5, 22]
4.66%: max response [5, 21]

COc1ccc(CC(N)C(=O)NC2C(CO)OC(n3cnc4c(N(C)C)ncnc43)C2O)cc1 (configuration not stated)
inactive: activity change, negative = inhibition ([5]; at 57.5 µM (top of the series)) -15.4% | Potency [20]
active: Potency ([7]; parasite line A) 0.794 µM | Potency ([7]; parasite line B) 1 µM | Potency [8] 1.07 µM | Potency [9] 1.51 µM | Potency [10] 0.675 µM | Potency [11] 0.757 µM | Potency [12] 1.2 µM | Potency [13] 0.849 µM | Potency [14] 1.07 µM | Potency [15] 1.07 µM | Potency [16] 1.78 µM | Potency [17] 3.55 µM | Potency [18] 2 µM
18.9%: max response [5, 21]
1.24%: max response [5, 22]
